Screening results (PubChem)
Most compounds without a hit are left out; they make up all but 19% or so of the library.
KB-3-1 tox: kills parental KB-3-1 adenocarcinoma cells; KB-3-1 viability, CellTiter-Glo ATP luminescence, 72 h; Potency, µM (doses to about 46.1 µM), hits mostly cytotoxic; 400,000 tested, 1.4% active; also: nearly all actives have a fitted effect of over 60% in size
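KB-3-1 cells, DMEM (no phenol red) + 10% FBS; compound by pin transfer, 72 h, 37 °C. Readout: CellTiter-Glo luminescence after 10 min. Data normalized, curve-fitted.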
DT40 TDP1 no CPT: qHTS for Inhibitors of human tyrosyl-DNA phosphodiesterase 1 (TDP1): qHTS in cells in absence of CPT; DT40 Tdp1-/- hTDP1 cells, no CPT, ATP luminescence, 48 h; Potency, µM (top dose mostly 46.2 µM), hits mostly inhibitors; 420,000 tested, 15% active; AID 686978, 2013; also: nearly all actives have a fitted effect of over 55% in size
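No-CPT arm: Tdp1-/-;hTDP1 DT40 cells (400/well) plus compounds, incubated ≥48 hr at 37 °C. Readout CellTiter-Glo luminescence.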
HT1080-NT tox: kills 2HG-producing HT-1080-NT fibrosarcoma cells; HT-1080-NT fibrosarcoma viability, CellTiter-Glo ATP luminescence, 48 h; 360,000 tested, 1.6% active; AID 686970; Potency, µM (highest dose often 46.1 µM), most hits filed as cytotoxic;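 also: NT is the 2HG producing partner of a matched IDH1 knockdown line; nearly all actives have a fitted effect of over 55% in size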
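Read-out is CellTiter-Glo luminescence after 10 minutes at room temperature, following 48 hours' compound treatment of HT-1080-NT cells (750 cells/well, RPMI, 5% FBS, 37 degrees C).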
HT1080 IDH1KD tx: kills HT-1080 cells with IDH1 knockdown; HT-1080 IDH1 knockdown viability, ATP luminescence, 48 h; Potency, µM (series often up to 46.1 µM), most hits filed as cytotoxic; AID 686971; 360,000 tested, 2% active
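% activity derives from luminescence (CellTiter-Glo), normalised to DMSO and no-cell wells. HT-1080-IDH1KD cells, 750/well, had 48 h compound exposure at 37 °C.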
KB-V1 MDR tox: kills drug-selected multidrug resistant KB-V1 cells | KB-V1 MDR cells viability, CellTiter-Glo, 72 h | Potency, µM (series often up to 46.1 µM), most hits filed as cytotoxic | 400,000 tested, 3.4% active | AID 1347076; also: nearly all actives have a fitted effect of over 60% in size
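Cells of the MDR subline KB-V1 are plated, dosed with compound at multiple concentrations, and incubated 72 h at 37 degrees C; CellTiter-Glo is then added and luminescence read after 10 min.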
TDP1 cell CPT: DT40-hTDP1 cell growth loss with CPT | 420,000 tested, 12% active | Potency, µM (doses to about 46.2 µM), hits mostly inhibitors | AID 686979 | chicken DT40 Tdp1-/-;hTDP1 cells + 20 nM CPT, ATP luminescence, 48 h; also: nearly all actives have a fitted effect of over 55% in size
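Chicken DT40 Tdp1-/- cells stably complemented with human TDP1 were seeded at 400 cells/well in medium containing 20 nM camptothecin, exposed to pin-transferred compounds, and grown at 37 °C for at least 48 hr. Viability was read as ATP luminescence.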
A number is an active result; - = inactive; ? = inconclusive; . = no result given; [ ] = remark or other dose. Calls follow the shape of the dose curve; as a rule, active = well fitted curve in the direction sought with a large enough effect; inconclusive = small, poorly fitted or top-dose-only effect, or another doubt; inactive = no such curve, though single readings can be large; an effect the other way counts as inactive or inconclusive.

SMILES	KB-3-1 tox	DT40 TDP1 no CPT	HT1080-NT tox	HT1080 IDH1KD tx	KB-V1 MDR tox	TDP1 cell CPT
O=C(COC(=O)/C=C/c1cccc(Br)c1)NC1CCCCCC1	-	-	-	-	-	-
COCCN1Cc2cccc(C(=O)Nc3ccc(C)c(F)c3)c2C1=O	-	?	.	.	-	?
COc1ccc(S(=O)(=O)N2CCC(C(=O)NCCC(=O)NCc3ccccn3)CC2)cc1	-	-	-	-	-	-
CC(C)COC(=O)N(C)C[C@H]1OCc2cnnn2CCCC(=O)N([C@@H](C)CO)C[C@H]1C	-	-	-	-	-	-
Cc1ccnc(NC(c2ccccc2F)c2ccc3cccnc3c2O)c1 (stereo not drawn)	?	.	.	.	-	.
COCCC(=O)N1CCC(Oc2ccc(C(=O)NCCCC3CCCC3)cc2)CC1	.	20.6µM	-	-	.	20.6µM
CC(=O)Nc1ccc(Sc2ccccc2C(=O)Nc2ccc(F)cc2)cn1	-	18µM	-	-	?	?
COC(=O)C(CC(=O)c1ccc(Cl)cc1)c1ccccc1 (stereo not drawn)	-	-	-	-	?	?
COc1ccccc1N(CC(O)CN1C(C)CCCC1C)S(=O)(=O)c1ccccc1 (stereo not drawn)	-	-	-	-	-	-
Cc1ccccc1S(=O)(=O)Cc1ccc(C(=O)NC2CCCCC2)o1	?	?	-	-	-	20.6µM
CN(C)CC(C)(O)c1ccc2c(c1)CN(Cc1cccn1-c1ncccn1)CCO2 (stereo not drawn)	.	-	.	.	.	-[9.04 µM]
Cc1cc(N2CCC(C(=O)Nc3ccc(F)cc3C)CC2)n2nc(C)c(-c3ccc(Cl)cc3)c2n1	-	-	.	.	-	?
Cc1ccc(NC(=O)Cn2c(=O)n(Cc3nc(-c4ccccc4)no3)c(=O)c3cc4c(cc32)OCO4)cc1C	-	?	.	.	-	-
N#Cc1ccc(CN2CC3(CCN(C(=O)c4cc(C(F)(F)F)cc(C(F)(F)F)c4)CC3)C2)cc1	.	10µM	.	.	.	21µM
CCCCCCCCNC(=O)c1cccnc1SCC(=O)Nc1ccccc1OC	-	21µM	-	-	?	?
Cc1ccc(NC2c3ccccc3C(=O)N2c2cccnc2)cc1 (stereo not drawn)	-	-	-	-	?	-
COc1cc(C2CC(=O)N(CC(=O)Nc3ccccc3F)c3ccccc3S2)cc(OC)c1OC (stereo not drawn)	-	.	.	.	?	.
COc1cccc(-c2nc(C(N)=O)c3[nH]c(=O)n(-c4cccc(Cl)c4)c3n2)c1OC	-	-	-	-	-	-
O=c1c2ccccc2nnn1CSc1nnc(-c2cccs2)n1Cc1ccccc1	?	23µM	-	?	?	29µM
Nc1ccn([C@@H]2O[C@H](C(=O)N3CCCN(Cc4ccccc4F)CC3)[C@@H](O)[C@H]2O)c(=O)n1	-	-	-	-	?	-
COc1ccc(CCNC(=O)Cc2nn(C)c(=O)c3ccccc23)cc1OC	-	?	-	-	-	?
O=C(CN1CCN(S(=O)(=O)c2ccc(Br)cc2)CC1)N/N=C/c1ccc(Cl)c([N+](=O)[O-])c1	-	18.4µM	?	?	-	?
S=C(NCCc1ccccc1)N1CCN(C(c2ccccc2)c2ccccc2)CC1	?	16µM	-	-	?	12µM
Cc1ccc(C(C)(O)CS(=O)(=O)Cc2ccccc2Cl)cc1 (stereo not drawn)	-	-	-	-	-	-
COc1ccc(Nc2nc(N)c([N+](=O)[O-])c(NCc3ccccc3)n2)cc1	-	16µM	-	-	?	?
Cc1ccc(Cl)cc1NC(=O)COC(=O)CC(C)(C)CC1=NS(=O)(=O)c2ccccc2N1	-	26µM	.	.	?	18µM
Cc1o[nH]c(=O)c1CC[C@H](N)C(=O)O	.	-	.	.	.	-
CC(CNC(=O)CCn1ccc2cc(S(=O)(=O)N3CCCC3)ccc21)c1ccccc1 (stereo not drawn)	-	-	-	-	-	?
CCOc1ccc(NS(=O)(=O)c2ccc(C(=O)N3CCCCC3)cc2)cc1	?	13µM	-	-	-	15µM
CN(C)c1cc2c(cc1NC(=O)c1ccc(F)cc1)n(C)c(=O)n2C	.	23µM	.	.	.	?
